The text below walks through data of PubChem BioAssay (NCATS).

Values joined by “and” are separate entries in the source; they are usually repeats but may differ in a detail not shown here. Equal entries are not always repeated. Inconclusive results are not listed. The source holds several records for some structures; these can differ, active in one and inactive in another. Active and inactive are the calls of the source. The call rests on the fitted dose curve; in most records, active means well fitted curve in the direction sought with a large enough effect; inconclusive means small, poorly fitted or top-dose-only effect, or another doubt; inactive means no such curve, though single readings can be large; an effect the other way counts as inactive or inconclusive.

For experiment [1], the system named is MCC-13. The experiment can be described thus: qHTS assay to identify novel small-molecules to repurpose for Merkel cell carcinoma treatment (AID 1296009). Further: nearly all actives have a fitted effect of over 60% in size. Conditions: MCC and control cell lines, CellTiter-Glo viability, 72 h; series mostly up to 46 µM. The gist of the method: (§1)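 Cells were incubated with compound for 72 hr at 37 degree celsius before CellTiter-Glo addition. Luminescence was normalized with no-cell wells as full cytotoxicity and DMSO as baseline.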

The subject of experiment [2] is MKL-1. The experiment is described as above. Conditions: MCC and control cell lines, CellTiter-Glo viability, 72 h; series mostly up to 46 µM. The procedure, abridged: as §1
For experiment [3], the system named is MKL-2. The experiment is described as above. To be noted: MCC and control cell lines, CellTiter-Glo viability, 72 h; series mostly up to 46 µM. The procedure, abridged: as §1
In experiment [4] the test system is NIH3T3. Described as above. To be noted: MCC and control cell lines, CellTiter-Glo viability, 72 h. The procedure, abridged: as §1
For experiment [5], the system named is UISO. The experiment is described as above. Conditions: MCC and control cell lines, CellTiter-Glo viability, 72 h; series mostly up to 46 µM. The procedure, abridged:
as §1

Experiment [6] relates to WaGa. The description is as above. Conditions: MCC and control cell lines, CellTiter-Glo viability, 72 h; series mostly up to 46 µM. The procedure, abridged:
as §1

The test system of experiment [7] is C33A. The experiment can be described thus: Primary qHTS to identify gynecologic anti-cancer compounds using libraries of approved drugs and bioactive compounds (AID 1345084). Further: nearly all actives have a fitted effect of over 55% in size. Conditions: Gynecologic cancer cell panel viability, ATPlite luminescence, 48 h; series mostly up to 57.5 µM. The gist of the method:
(§2)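 ATP-based viability (ATPlite), 1,000 cells/well, 16 h pre-incubation, 48 h compound at 37 C, 5% CO2, 15 min RT before read.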

Experiment [8] has as its system CAOV3. The description is as above. Conditions: Gynecologic cancer cell panel viability, ATPlite luminescence, 48 h; series mostly up to 57.5 µM. The gist of the method:
as §2

For experiment [9], the system named is CASKI. Described as above. To be noted: Gynecologic cancer cell panel viability, ATPlite luminescence, 48 h; series mostly up to 57.5 µM. The procedure, abridged:
as §2

The subject of experiment [10] is MCC-26. The experiment can be described thus: qHTS assay to identify novel small-molecules to repurpose for Merkel cell carcinoma treatment (AID 1296009). Further: nearly all actives have a fitted effect of over 60% in size. Conditions: MCC and control cell lines, CellTiter-Glo viability, 72 h; series mostly up to 46 µM. The procedure, abridged:
as §1

The mark [11] stands for this setting: at 44.8 µM (top of the series) unless noted.
Potency means the concentration at half of the fitted maximal effect.

Take `CC(=O)Nc1cc([As](=O)(O)O)ccc1O`: the Potency result in experiment [1], in [2], in experiment [3], in experiment [5], in [6] and in [7] was “inactive” each time. The Potency entry in experiment [8] and in experiment [9] was “inactive” throughout. Also, the molecule was called inactive in experiment [4] (setting [11]).

As to `CC[C@@H](CO)NC(=O)[C@@H]1C=C2c3cccc4[nH]cc(c34)C[C@H]2N(C)C1`, the Potency result in experiment [1], in experiment [10], in [2], in [3], in experiment [5] and in experiment [6] was “inactive” in each case. The Potency result in experiment [7], in [8] and in experiment [9] was “inactive” throughout.

On to `O=C(O)C(=O)c1cn(Cc2ccccc2)c2ccc(-c3ccc(OC(F)(F)F)cc3)cc12`, for which the Potency entry in [1], in experiment [10], in experiment [2], in [3], in experiment [5] and in experiment [6] was “inactive” throughout. The Potency entry in [7], in experiment [8] and in [9] was “inactive” each time.

On to `Cn1cc(C2=C(c3cn(C4CCN(Cc5ccccn5)CC4)c4ccccc34)C(=O)NC2=O)c2ccccc21`, for which the Potency entry in [1], in experiment [2], in [3], in experiment [5], in experiment [6] and in experiment [7] was “inactive” each time. Moreover, the Potency result in experiment [8] and in experiment [9] was “inactive” throughout. Moreover, in experiment [4] (setting [11]), the outcome was inactive.

Consider `NP(N)(=O)NC(=O)c1ccc(F)cc1`, for which the Potency entry in experiment [1], in experiment [10], in [2], in experiment [3], in experiment [5] and in [6] was “inactive” throughout. The Potency result in experiment [7], in experiment [8] and in experiment [9] was “inactive” throughout.

Regarding `CCN(CC)CCN1C(=O)CN=C(c2ccccc2F)c2cc(Cl)ccc21`, the Potency result in experiment [1], in experiment [2], in experiment [3], in experiment [5], in experiment [6] and in [7] was “inactive” throughout. Further, the Potency result in experiment [8] and in experiment [9] was “inactive” each time. In [4] (setting [11]), the result was inactive.

Turning to `CCCC(C)(COC(N)=O)COC(=O)NC(C)C` (stereo unspecified), the Potency entry in [1], in experiment [2], in experiment [3], in experiment [5], in experiment [6] and in experiment [7] was “inactive” each time. Further, the Potency entry in experiment [8] and in experiment [9] was “inactive” in each case. The call in experiment [4] (setting [11]) was inactive.

As to `Oc1cccc2cccnc12`, the Potency result in experiment [1], in [7], in [8] and in experiment [9] was “inactive” throughout. The Potency in [10] was 21.7 µM (active) and inactive; in experiment [2] it was 12.2 µM (active) and inactive; in experiment [3], 4.86 µM (active) and inactive; in experiment [5], 10.9 µM (active) and inactive; in [6] it was 38.6 µM (active) and inactive.

Turning to `CC1NCCOC1c1ccccc1` (stereo unspecified), the Potency entry in experiment [1], in experiment [10], in experiment [2], in experiment [3], in experiment [5] and in experiment [6] was “inactive” in each case. In addition, the Potency result in experiment [7] and in experiment [9] was “inactive” each time.

As for `CC(C)(C)CC(C)(C)c1ccc(O)cc1`, the Potency entry in [1], in experiment [10], in experiment [5], in [7], in experiment [8] and in [9] was “inactive” in each case. Further, the values for the Potency in [3] and in experiment [6] were 24.3 µM (active) and 34.4 µM (active), respectively. In experiment [4] (setting [11]), the molecule was called inactive.

As for `N[C@@H](Cc1ccc(N(CCCl)CCCl)cc1)C(=O)O`, the Potency entry in experiment [10] and in [7] was “inactive” each time. Moreover, the Potency is 2.66 µM (active) and 2.96 µM (active) in experiment [2]; 1.33 µM (active) and 469 nM (active) in [3]; 13.3 µM (active) and 13.2 µM (active) in [5]; 4.22 µM (active) and 5.26 µM (active) in [6].

As for `NCC(O)c1ccc(O)cc1` (stereo unspecified), the Potency result in [1], in experiment [2], in experiment [3], in [5], in [6] and in experiment [7] was “inactive” each time. Also, the Potency entry in experiment [8] and in experiment [9] was “inactive” in each case.

For `COc1ccc2c(c1OC)CN1CCc3cc4c(cc3C1C2)OCO4` (stereo unspecified), the Potency entry in experiment [1] and in experiment [8] was “inactive” each time. The Potency in experiment [2] was 11.9 µM (active); in [3] it was 20.9 µM (active); in experiment [6], 16.6 µM (active).

Turning to `C[C@@H]1O[C@@H](O[C@H]2C[C@@H](O)[C@]3(CO)[C@H]4[C@H](O)C[C@]5(C)[C@@H](C6=CC(=O)OC6)CC[C@]5(O)[C@@H]4CC[C@]3(O)C2)[C@H](O)[C@H](O)[C@H]1O`, the Potency was 148 nM (active) and 119 nM (active) in [2]; 0.118 µM (active) in [3]; 83.3 nM (active) and 59.6 nM (active) in experiment [5]; 66.2 nM (active) and 59.6 nM (active) in experiment [6]; 100 nM (active) and 126 nM (active) in experiment [7]; 251 nM (active) and 199 nM (active) in [8]. In addition, in experiment [9], the Potency is 562 nM (active) and 794 nM (active). The result in experiment [4] (at 17.4 µM (top of the series)) and in [4] (at 44.8 µM (top of the series)) was inactive.

Turning to `COC1(CS(=O)c2ccccc2)CCN(CCc2c[nH]c3ccc(F)cc23)CC1` (stereo unspecified), the Potency entry in experiment [1], in [2], in experiment [3], in experiment [5] and in [6] was “inactive” throughout.

For `COc1ccc(C(=O)c2c(C)n(CCN3CCOCC3)c3ccccc23)cc1`, the Potency entry in [1], in experiment [2], in [3], in [5], in experiment [6] and in experiment [7] was “inactive” in each case. Besides, the Potency entry in experiment [9] is “inactive”. For the same molecule, the outcome in experiment [4] (setting [11]) was inactive.

On to `C[C@]12CCC(=O)C(O)=C1CC[C@@H]1[C@@H]2CC[C@]2(C)C(=O)CC[C@@H]12`, for which the Potency entry in experiment [1], in experiment [2], in experiment [3], in [5], in experiment [6] and in experiment [7] was “inactive” in each case. Moreover, the Potency entry in experiment [8] and in [9] was “inactive” each time.

With `c1ccc2c(c1)OCC(C1=NCCN1)O2` (stereo unspecified), the Potency is 26.6 µM (active) in experiment [2] and 5.96 µM (active) in experiment [3].

Consider `CC(C)=CCOc1c2occc2cc2ccc(=O)oc12`, for which the Potency entry in experiment [1], in experiment [2], in experiment [3], in experiment [5], in experiment [6] and in [7] was “inactive” throughout. Further, the Potency entry in experiment [8] and in [9] was “inactive” throughout.

For `C=CCN1CC[C@]23c4c5ccc(O)c4O[C@H]2C(=O)CC[C@@]3(O)[C@H]1C5`, the Potency entry in experiment [1], in experiment [2], in experiment [3], in experiment [5], in [6] and in experiment [7] was “inactive” throughout. Further, the Potency result in [8] and in experiment [9] was “inactive” in each case.

For the molecule `Cc1sc2c(c1C)C(c1ccc(Cl)cc1)=N[C@@H](CC(=O)OC(C)(C)C)c1nnc(C)n1-2`, the Potency is 5.9 µM (active) in [2], 0.264 µM (active) in experiment [3] and 2.35 µM (active) in experiment [6].

For the molecule `CO[C@]12CC[C@@]3(C[C@@H]1[C@](C)(O)C(C)(C)C)[C@@H]1Cc4ccc(O)c5c4[C@@]3(CCN1CC1CC1)[C@H]2O5`, the Potency is 53.9 µM (active) in experiment [1], 34 µM (active) in experiment [3] and 24.1 µM (active) in experiment [5].

For the molecule `C[C@]12C/C(=C/O)C(=O)C[C@@H]1CC[C@@H]1[C@@H]2CC[C@@]2(C)[C@H]1CC[C@]2(C)O`, the Potency entry in [1], in experiment [7], in [8] and in experiment [9] was “inactive” throughout.
